Data from PubChem BioAssay (NCATS).
Inconclusive results are not listed. Activity calls are given as the source filed them. Unless noted, the call rests on the fitted dose curve; in most records, active means well fitted curve in the direction sought with a large enough effect; inconclusive means small, poorly fitted or top-dose-only effect, or another doubt; inactive means no such curve, though single readings can be large; an effect the other way counts as inactive or inconclusive.

Tests used:
[1] = target: Luciferin 4-monooxygenase (Photinus pyralis) (UniProt P08659); test: Biochemical firefly luciferase enzyme assay for NPC (AID 624030);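 further: purified P. pyralis luciferase at 10 nM with luciferin and ATP substrate; nearly all actives have a fitted effect of over 70% in size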; conditions: purified P. pyralis luciferase, luminescence, 5 min; series mostly up to 58.6 µM
Chain of Luciferin 4-monooxygenase (Photinus pyralis) (P08659 whole entry, looked up): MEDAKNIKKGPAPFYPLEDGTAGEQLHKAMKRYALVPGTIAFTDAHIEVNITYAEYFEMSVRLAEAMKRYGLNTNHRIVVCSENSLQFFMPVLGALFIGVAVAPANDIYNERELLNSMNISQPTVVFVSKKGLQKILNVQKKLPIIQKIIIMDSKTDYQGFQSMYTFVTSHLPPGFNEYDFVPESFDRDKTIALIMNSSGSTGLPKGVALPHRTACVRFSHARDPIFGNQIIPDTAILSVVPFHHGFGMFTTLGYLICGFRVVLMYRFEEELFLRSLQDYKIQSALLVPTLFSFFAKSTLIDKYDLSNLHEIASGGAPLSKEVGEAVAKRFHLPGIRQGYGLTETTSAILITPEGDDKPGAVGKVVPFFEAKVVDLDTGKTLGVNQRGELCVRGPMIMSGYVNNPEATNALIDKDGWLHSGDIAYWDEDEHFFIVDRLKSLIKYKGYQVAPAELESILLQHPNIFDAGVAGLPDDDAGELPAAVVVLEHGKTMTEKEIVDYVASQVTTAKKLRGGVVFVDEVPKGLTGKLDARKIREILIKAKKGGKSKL
How it was run: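 Purified P. pyralis luciferase at 10 nM in 50 mM Tris Acetate (final), luminescence read within 5 minutes of enzyme addition to compounds. Activity normalised to PTC124 versus DMSO; concentration-response curves classed by r2, magnitude and activity.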

[2] = S16 Schwann cell viability assay (CellTiter-Glo assay) (AID 624031); conditions: S16 rat Schwann cells viability, 24 h; series mostly up to 57.5 µM;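 further: cellular ATP luminescence as a viability measure; nearly all actives have a fitted effect of over 70% in size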
How it was run: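 This viability control uses native rat S16 Schwann cells grown in DMEM plus 10% FBS. After a 24 h compound treatment at 37 °C, CellTiter-Glo luminescence reports ATP content, scaled against DMSO-treated and cell-free wells.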

[3] = S16 Schwann cell PMP22 intronic element firefly luciferase assay (AID 624032); conditions: S16 rat Schwann cells, PMP22 element FLuc, 24 h; series mostly up to 57.5 µM; further: nearly all actives have a fitted effect of over 30% in size
How it was run: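 Rat S16 Schwann cells stably carrying firefly luciferase driven by a PMP22 intronic element, in 10% FBS, treated 24 h at 37 C. ONE-Glo luminescence normalized to PTC124 control and DMSO (0%); curves classed by r2, magnitude and activity.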

[4] = S16 Schwann cell PMP22 intronic element beta-lactamase assay (AID 624044; calls by dose curve; further: nearly all actives have a fitted effect of over 15% in size); conditions: S16 rat Schwann cells, PMP22 element beta-lactamase FRET, 24 h; series mostly up to 38.3 µM
How it was run: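 Beta-lactamase reporter under a PMP22 intronic regulatory element in stable S16 rat Schwann cells; 24 h compound exposure. 460 nm blue signal normalized between DMSO (0%) and potassium clavulanate, with 535 nm FRET tracking viability; curves classed by r2 and response.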

AA1029 = test: qHTS profiling for inhibitors of Plasmodium falciparum proliferation (AID 504749); further: nearly all actives have a fitted effect of over 60% in size; conditions: P. falciparum in erythrocytes, SYBR Green DNA, 72 h; series mostly up to 28.7 µM
How it was run: (§1)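 Each compound contacts P. falciparum-infected red blood cells for 72 h at 37 C; lysis buffer (Tris, EDTA, saponin, Triton X, SYBR Green I) is added and fluorescence measured next morning; values normalized to controls.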

CP211 = test: as above; conditions: P. falciparum in erythrocytes, SYBR Green DNA, 72 h; series mostly up to 28.7 µM
How it was run: as §1

CP215 = test: as above; conditions: P. falciparum in erythrocytes, SYBR Green DNA, 72 h; series mostly up to 28.7 µM
How it was run: as §1

CP217 = test: as above; conditions: P. falciparum in erythrocytes, SYBR Green DNA, 72 h; series mostly up to 28.7 µM
How it was run: as §1

CP252 = test: as above; conditions: P. falciparum in erythrocytes, SYBR Green DNA, 72 h; series mostly up to 28.7 µM
How it was run: as §1

CP260 = test: as above; conditions: P. falciparum in erythrocytes, SYBR Green DNA, 72 h; series mostly up to 28.7 µM
How it was run: as §1

CP297 = test: as above; conditions: P. falciparum in erythrocytes, SYBR Green DNA, 72 h; series mostly up to 28.7 µM
How it was run: as §1

CP315 = test: as above; conditions: P. falciparum in erythrocytes, SYBR Green DNA, 72 h; series mostly up to 28.7 µM
How it was run: as §1

FAB9 = test: as above; conditions: P. falciparum in erythrocytes, SYBR Green DNA, 72 h; series mostly up to 28.7 µM
How it was run: as §1

ICS = test: as above; conditions: P. falciparum in erythrocytes, SYBR Green DNA, 72 h; series mostly up to 28.7 µM
How it was run: as §1

JCK = test: as above; conditions: P. falciparum in erythrocytes, SYBR Green DNA, 72 h; series mostly up to 28.7 µM
How it was run: as §1

N140 = test: as above; conditions: P. falciparum in erythrocytes, SYBR Green DNA, 72 h; series mostly up to 28.7 µM
How it was run: as §1

PC15 = test: as above; conditions: P. falciparum in erythrocytes, SYBR Green DNA, 72 h; series mostly up to 28.7 µM
How it was run: as §1

TAB165 = test: as above; conditions: P. falciparum in erythrocytes, SYBR Green DNA, 72 h; series mostly up to 28.7 µM
How it was run: as §1

[5] = Confirmatory qHTS for small molecule stabilizers of the endoplasmic reticulum resident proteome: Secreted ER Calcium Modulated Protein (SERCaMP) assay (AID 1508628); conditions: SERCaMP secreted luciferase ER calcium/proteostasis reporter; series mostly up to 76.3 µM; further: nearly all actives have a fitted effect of over 40% in size
How it was run: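 Reporter secretion upon ER calcium depletion (100 nM thapsigargin, 4 h, 37C) is measured as medium luminescence with coelenterazine, after 16 h compound pretreatment of SH-SY5Y-GLuc-SERCaMP cells; primary at three concentrations up to 38.3 uM, follow-up at 11 (up to 76.6 uM).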

[6] = qHTS to identify inhibitors of the type 1 interferon - major histocompatibility complex class I in skeletal muscle: primary screen against the NCATS Mechanism Interrogation Plate v5.0 (MIPE) Libary (AID 1347411); conditions: iHSKM cells + IFN-b, HiBiT-tagged MHC-I luminescence, 24 h; series mostly up to 45.8 µM; further: nearly all actives have a fitted effect of over 65% in size
How it was run: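 Seed engineered human myoblasts (HLA-B HiBit) in medium without dexamethasone containing 4 ng/ml IFN-beta; after 1 hr add compound titrations (top 46 uM final). Incubate 24 hrs at 37 C, lyse 10 min with HiBiT reagent, read luminescence.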

Measured: Potency

COC(=O)[C@@H]1[C@@H]2C[C@H]3c4[nH]c5ccccc5c4CCN3C[C@@H]2CC[C@@H]1O
inactive: [1] | [2] | [3] | [4] | AA1029 | CP211 | CP215 | CP217 | CP252 | CP260 | CP297 | CP315 | FAB9 | ICS | JCK | N140 | PC15 | TAB165

O=S(=O)(c1cccc2cnccc12)N1CCNCC1
inactive: [5]

Clc1ccc(-c2nc3sccn3c2/C=N/OCc2ccc(Cl)c(Cl)c2)cc1
inactive: [6]
